Records with an inconclusive call do not appear. Entries that show only a call come without a potency. Activity calls are given as the source filed them. Calls follow the shape of the dose curve; as a rule, active = well fitted curve in the direction sought with a large enough effect; inconclusive = small, poorly fitted or top-dose-only effect, or another doubt; inactive = no such curve, though single readings can be large; an effect the other way counts as inactive or inconclusive.
Experiments:
[1] = system: Zika virus NS2B-NS3 protease (linked construct); test: Confirmatory screen NINDS AMC qHTS for Zika virus inhibitors (AID 1347152);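 also: AMC fluorescence gain from cleaved Bz-Nle-KRR-AMC substrate over 15 min; top concentration of the series differs between compounds; nearly all actives have a fitted effect of over 70% in size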
How it was run: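 In this dose-response qHTS, AMC release from 10 microM Bz-Nle-KRR-AMC by 1 nM linked protease is measured over 15 minutes (about 20% conversion) at pH 8.0. Percent inhibition is fitted to a 4-parameter Hill curve.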

[2] = system: Zika virus NS2B-NS3 protease (unlinked complex); test: Confirmatory screen GU AMC qHTS for Zika virus inhibitors (AID 1347153); also: nearly all actives have a fitted effect of over 70% in size
How it was run: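 Compounds were preincubated 15 min at room temperature with 25 nM noncovalent NS2B-NS3 protease at pH 8.0; AMC substrate added at 10 microM and 15-min fluorescence gain (340/450 nm) converted to percent inhibition, fitted 4-parameter.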

[3] = Tertiary RLuc qRT-PCR qHTS assay for Zika virus inhibitors (AID 1347169); also: top concentration of the series differs between compounds; nearly all actives have a fitted effect of over 55% in size
How it was run: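 Orthogonal cell-based infection assay using recombinant ZIKV-RLuc (Cambodian) in Vero cells; compound added prior to virus at MOI 1-2. Incubation lasts 48-72 hrs at 37 degrees C before live-cell Renilla substrate is added and luminescence measured.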

Furin (Homo sapiens) = Furin (Homo sapiens) (UniProt P09958); test: Furin counterscreen qHTS for Zika virus inhibitors (AID 1347149); also: nearly all actives have a fitted effect of over 70% in size; also: potency is read from the fitted curve at half-maximal effect
Furin (Homo sapiens), sequence (P09958 whole entry, looked up): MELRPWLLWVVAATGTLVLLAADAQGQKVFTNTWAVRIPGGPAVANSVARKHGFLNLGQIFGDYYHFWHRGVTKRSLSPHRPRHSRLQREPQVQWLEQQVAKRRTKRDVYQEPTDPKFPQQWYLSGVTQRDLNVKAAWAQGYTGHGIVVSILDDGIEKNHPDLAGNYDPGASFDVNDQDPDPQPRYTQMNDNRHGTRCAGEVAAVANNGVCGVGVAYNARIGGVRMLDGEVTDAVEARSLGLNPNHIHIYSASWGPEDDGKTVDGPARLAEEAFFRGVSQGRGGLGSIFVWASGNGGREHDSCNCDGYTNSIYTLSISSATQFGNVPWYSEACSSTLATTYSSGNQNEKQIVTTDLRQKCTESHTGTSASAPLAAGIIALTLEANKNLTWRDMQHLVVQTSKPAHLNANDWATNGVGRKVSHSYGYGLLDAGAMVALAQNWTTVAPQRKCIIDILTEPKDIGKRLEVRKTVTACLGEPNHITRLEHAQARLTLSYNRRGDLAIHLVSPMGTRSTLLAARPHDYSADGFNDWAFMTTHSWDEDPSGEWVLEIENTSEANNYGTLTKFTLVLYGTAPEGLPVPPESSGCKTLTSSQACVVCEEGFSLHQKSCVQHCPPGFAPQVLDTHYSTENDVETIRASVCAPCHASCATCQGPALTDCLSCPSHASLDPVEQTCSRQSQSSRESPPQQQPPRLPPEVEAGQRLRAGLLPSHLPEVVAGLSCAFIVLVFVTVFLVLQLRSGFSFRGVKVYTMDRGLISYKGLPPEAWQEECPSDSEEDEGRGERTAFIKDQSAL
How it was run: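 Counterscreen measures cleavage of 2 microM BOC-RVRR-AMC, below its ~15 microM Km, by 5 nM full-length human furin at pH 7.0 after a 15-min compound preincubation. Inhibition derives from the 15-min fluorescence increase at 37C.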

[4] = Confirmatory screen NINDS Rhodamine qHTS for Zika virus inhibitors (AID 1347161); also: potency is read from the fitted curve at half-maximal effect; nearly all actives have a fitted effect of over 60% in size
How it was run: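 Kinetic fluorescence (Ex 480 nm, Em 540 nm) over 15 min with 1.5 microM Rhodamine110 peptide and 25 nM linked protease.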

[5] = target: Rap guanine nucleotide exchange factor 3 (Homo sapiens) (UniProt O95398); test: Confirmatory qHTS for antagonist of cAMP-regulated guanine nucleotide exchange factor 3 (EPAC1) (AID 1645880); also: nearly all actives have a fitted effect of over 55% in size
Rap guanine nucleotide exchange factor 3 (Homo sapiens), sequence (O95398 whole entry, looked up): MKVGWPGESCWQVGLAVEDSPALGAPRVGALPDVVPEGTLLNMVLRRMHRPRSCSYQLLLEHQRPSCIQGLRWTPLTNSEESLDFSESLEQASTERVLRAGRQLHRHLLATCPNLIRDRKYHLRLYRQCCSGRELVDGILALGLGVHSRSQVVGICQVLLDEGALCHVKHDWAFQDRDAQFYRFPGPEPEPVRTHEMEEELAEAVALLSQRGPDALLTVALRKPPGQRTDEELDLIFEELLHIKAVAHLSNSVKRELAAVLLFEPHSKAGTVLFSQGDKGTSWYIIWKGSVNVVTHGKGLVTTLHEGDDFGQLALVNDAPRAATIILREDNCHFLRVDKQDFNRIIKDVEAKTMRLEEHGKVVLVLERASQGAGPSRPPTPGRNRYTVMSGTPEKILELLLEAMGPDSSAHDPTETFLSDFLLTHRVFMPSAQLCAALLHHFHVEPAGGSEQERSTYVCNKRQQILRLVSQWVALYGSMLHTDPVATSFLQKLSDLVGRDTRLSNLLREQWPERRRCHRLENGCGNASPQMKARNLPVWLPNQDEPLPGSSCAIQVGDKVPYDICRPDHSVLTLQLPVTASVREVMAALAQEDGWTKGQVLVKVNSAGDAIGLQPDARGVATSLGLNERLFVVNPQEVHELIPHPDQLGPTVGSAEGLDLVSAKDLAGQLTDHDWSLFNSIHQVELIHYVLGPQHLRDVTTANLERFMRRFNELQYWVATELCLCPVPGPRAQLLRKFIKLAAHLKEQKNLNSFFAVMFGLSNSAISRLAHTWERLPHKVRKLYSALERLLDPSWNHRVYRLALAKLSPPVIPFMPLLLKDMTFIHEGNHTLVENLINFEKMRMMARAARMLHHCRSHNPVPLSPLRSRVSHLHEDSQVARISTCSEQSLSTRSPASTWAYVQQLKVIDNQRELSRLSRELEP
How it was run: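 Released BODIPY-GDP fluoresces less than Rap1-bound BODIPY-GDP; the signal is followed at 480/540 nm at 5-min intervals over 30 min, after 5 min at room temperature. Reactions contain 100 nM EPAC1, 250 nM RAP1B-BODIPY-GDP and 50 uM GDP; results are normalized to ATA and DMSO.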

[6] = target: Rap guanine nucleotide exchange factor 4 (Homo sapiens) (UniProt Q8WZA2); test: Confirmatory qHTS for agonist of cAMP-regulated guanine nucleotide exchange factor 4 (EPAC2) (AID 1645884);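 also: nucleotide exchange releases bodipy-GDP from Rap1 and this lowers its fluorescence; nearly all actives have a fitted effect of over 65% in size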
Rap guanine nucleotide exchange factor 4 (Homo sapiens), sequence (Q8WZA2 whole entry, looked up): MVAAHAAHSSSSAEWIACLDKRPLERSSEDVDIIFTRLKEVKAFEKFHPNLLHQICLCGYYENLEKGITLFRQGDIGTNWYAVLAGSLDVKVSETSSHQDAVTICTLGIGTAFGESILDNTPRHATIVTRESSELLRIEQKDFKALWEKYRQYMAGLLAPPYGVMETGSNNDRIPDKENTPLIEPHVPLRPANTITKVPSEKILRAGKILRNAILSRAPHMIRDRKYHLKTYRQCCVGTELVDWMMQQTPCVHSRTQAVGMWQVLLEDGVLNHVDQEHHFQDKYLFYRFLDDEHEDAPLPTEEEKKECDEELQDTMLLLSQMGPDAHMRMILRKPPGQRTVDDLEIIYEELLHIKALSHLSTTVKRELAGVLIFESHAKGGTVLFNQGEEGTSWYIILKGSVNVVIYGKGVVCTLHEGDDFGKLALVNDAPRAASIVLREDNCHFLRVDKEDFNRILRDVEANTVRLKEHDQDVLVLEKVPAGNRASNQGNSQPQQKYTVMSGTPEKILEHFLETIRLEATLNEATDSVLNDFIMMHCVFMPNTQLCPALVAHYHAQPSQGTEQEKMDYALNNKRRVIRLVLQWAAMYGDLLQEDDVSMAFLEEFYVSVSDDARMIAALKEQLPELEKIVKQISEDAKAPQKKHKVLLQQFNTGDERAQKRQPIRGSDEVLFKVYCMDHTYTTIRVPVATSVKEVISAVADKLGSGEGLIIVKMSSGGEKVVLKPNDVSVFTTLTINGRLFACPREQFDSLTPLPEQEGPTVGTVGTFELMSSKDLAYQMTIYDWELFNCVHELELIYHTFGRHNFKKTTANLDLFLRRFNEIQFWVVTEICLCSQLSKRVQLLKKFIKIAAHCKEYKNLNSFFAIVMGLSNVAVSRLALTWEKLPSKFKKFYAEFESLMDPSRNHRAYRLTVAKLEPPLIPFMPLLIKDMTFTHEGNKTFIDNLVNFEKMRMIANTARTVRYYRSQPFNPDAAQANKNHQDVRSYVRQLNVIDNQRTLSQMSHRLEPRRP

[7] = target: Rap guanine nucleotide exchange factor 4 (Homo sapiens) (UniProt Q8WZA2); test: Confirmatory qHTS for antagonist of cAMP-regulated guanine nucleotide exchange factor 4 (EPAC2) (AID 1645885); also: potency is read from the fitted curve at half-maximal effect; nearly all actives have a fitted effect of over 25% in size
[8] = target: Rap guanine nucleotide exchange factor 3 (Homo sapiens) (UniProt O95398); test: Counterscreen qHTS for antagonist of cAMP-regulated guanine nucleotide exchange factor 3 (EPAC1) (AID 1645888)
How it was run: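 Rap1B-BODIPY-GDP 250 nM + GDP 50 uM; cpds 7-pt, final 9.74 nM–152 uM (activator mode) or from 7.32 nM upwards (inhibitor mode); RT; FI 480/540 nm at 5 and 30 min, then ± cAMP, reread.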

[9] = system: Zika virus NS2B-NS3 protease (unlinked); test: Optimization of GU AMC qHTS for Zika virus inhibitors: Unlinked NS2B-NS3 protease assay (AID 1347151); also: potency is read from the fitted curve at half-maximal effect; nearly all actives have a fitted effect of over 80% in size
How it was run: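 Percent inhibition is derived from the 15-min change in AMC fluorescence, normalized against no-inhibitor and no-enzyme controls, then fitted to a 4-parameter Hill curve. Aprotinin was the intraplate control.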

[10] = system: Zika virus NS2B-NS3 protease (linked); test: 384 well plate NINDS AMC confirmatory qHTS for Zika virus inhibitors (AID 1347163); also: nearly all actives have a fitted effect of over 50% in size; also: potency is read from the fitted curve at half-maximal effect
How it was run: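 Enzyme (5, 30 or 60 nM final) first met test compounds for ~15 min. The AMC-tagged peptide Ac-VKTGKR-AMC followed at 30 microM. Fluorescence was then recorded at 25 min and scaled against no-enzyme and no-inhibitor wells.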

[11] = system: Zika virus NS2B-NS3 protease (linked construct); test: 384 well plate NINDS Rhodamine confirmatory qHTS for Zika virus inhibitors (AID 1347164); also: nearly all actives have a fitted effect of over 65% in size; also: potency is read from the fitted curve at half-maximal effect
How it was run: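 Compounds are incubated about 15 minutes with linked protease (5, 30 or 60 nM final). Rhodamine 110-tagged Ac-LKRR substrate (10 microM final) is added and fluorescence measured after 25 minutes.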

[12] = Vero cells viability qHTS for Zika virus inhibitors (AID 1347167)
How it was run: (§1)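 Luminescent ATP readout (CellTiter Glo) after 30 min at 37 degrees C gives viability; cells in DMEM + 4% FBS were treated 24 to 48 hours with compound, following overnight attachment.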

[13] = HepG2 cells viability qHTS for Zika virus inhibitors (AID 1347168)
How it was run: as §1

[14] = ZIKV-mCherry secondary qHTS for Zika virus inhibitors (AID 1347158); also: top concentration of the series differs between compounds
How it was run: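 Read-out is percent infection: mCherry-positive Vero cells (nuclear-proximal intensity >450 RFU, 3 SD above negative controls) counted by high-content imaging of Hoechst-stained, PFA-fixed wells after 48-72 h with ZIKV-mCherry at MOI 1 and compound.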

## O=S(=O)(N[C@H]1CO[C@H]2[C@@H]1OC[C@@H]2n1nnnc1-c1ccc2c(c1)OCO2)c1ccc2ccccc2c1
[1]
  Potency: inactive
[2]
  Potency: inactive
[3]
  Potency: inactive

## CCCCCCc1cc2cc(-c3nnc(-c4cccc(Cl)c4)o3)c(=O)oc2cc1O
Furin (Homo sapiens)
  Potency: inactive
[4]
  Potency: 3.55 µM (active)
[5]
  Potency: inactive
[6]
  outcome: inactive
[7]
  Potency: 7.57 µM (active)
[8]
  outcome: inactive

## CN1CCN(C(=O)CCN2C(=O)/C(=C\c3ccccc3F)SC2=S)CC1
[9]
  Potency: 49.4 µM (active)
[10]
  Potency: 251 µM (active)
[11]
  Potency: inactive
[12]
  Potency: inactive
[13]
  Potency: inactive
[3]
  Potency: inactive

## O=C(COc1ccccc1C(=O)OCC(=O)Nc1cccc2ccccc12)Nc1ccc(Br)cc1
Furin (Homo sapiens)
  Potency: inactive
[11]
  Potency: inactive

## COc1ccccc1C(=O)Nc1ccc(C(=O)OCc2cc(=O)n3c4c(sc3n2)CCCC4)cc1
Furin (Homo sapiens)
  Potency: 7.44 µM (active)
[14]
  Potency: inactive
[3]
  Potency: inactive

## O=C(O)c1ccc(-c2ccc(C(F)(F)F)cc2)cc1
[1]
  Potency: inactive
[2]
  Potency: inactive

## O=C(O)c1cccc(-c2cccc(C(F)(F)F)c2)c1
[1]
  Potency: inactive
[2]
  Potency: inactive
[14]
  Potency: inactive
[11]
  Potency: 501 µM (active)

## CC(Oc1ccccc1)C(=O)Nc1ccc(C(=O)OCc2cc(=O)n3nc(C4CC4)sc3n2)cc1 (configuration not stated)
Furin (Homo sapiens)
  Potency: inactive
[10]
  Potency: inactive
[11]
  Potency: inactive
[3]
  Potency: inactive

## O=C(Nc1ccc(Oc2ccccc2)cc1)O[C@@H]1CO[C@H]2[C@@H]1OC[C@@H]2NS(=O)(=O)c1ccc2ccccc2c1
[1]
  Potency: inactive
[2]
  Potency: inactive

From PubChem BioAssay (NCATS)
